From PubChem BioAssay
Only some compounds are listed: those with a hit (about 1.5% of all), similar ones and a draw of the others.
CFTR F508del cor: CFTR F508del correction in bronchial cells | activity (quench increase), % at 7.58 µM | CFBE cells, YFP halide quenching; stimulated with forskolin plus potentiator P3; % fluorescence drop versus neutral controls | AID 720511 | 0.36% of 350,000 active;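 active = mean added fluorescence quench of at least 8% versus neutral control, with both replicates also reaching 8%; inconclusive = only one of the mean or replicate conditions met; inactive = mean below 8% and not both replicates reaching 8%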;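 note: cells transiently co-express mutant CFTR-F508del with the halide-sensitive YFP; corrector assay measuring rescue of mutant channel to the surface after 24 h compound exposure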
Glyco luc inh: N-linked glycosylation inhibition; D54 ERlucT glycosylation luciferase reporter, 24 h; percent of 100 nM tunicamycin response; reporter increase, % at 12.5 µM; 0.23% of 360,000 active;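 active = mean luciferase reporter signal, scaled so untreated is 0 and the glycosylation-blocking control 100, at or above a set limit in every replicate; inconclusive = mean reaches the limit but not every replicate does; inactive = mean below the limit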;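 note: luciferase carries N-glycosylation sites so blocking glycosylation raises the light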
dFosB act-1: enhances mouse delta FosB homodimer DNA binding. P13346. purified delta FosB, TAMRA-CDK5 oligo fluorescence polarization; percent of positive-control signal above neutral wells. 0.99% of 340,000 active. activation, % at 25 µM;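 active = mean activation above about 17%, with every replicate also reaching it, limit read from the data, passing the limit was not always enough; inconclusive = only one of the two conditions met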
PvdQ acylase: blocks Pseudomonas aeruginosa PvdQ acylase activity; inhibition, % at 10 µM; purified PvdQ acylase, fluorescence plate reader; 0.063% of 340,000 active; in the data active = inhibition above about 30%, passing the limit was not always enough; inconclusive = no clear call, values can overlap the other calls
RAD52 anneal inh: RAD52 (human) annealing inhibition; recombinant RAD52 DNA annealing, FRET fluorescence; 0.46% of 360,000 active; inhibition, % at 18.7 µM;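 active = every replicate showing at least 50% inhibition; inconclusive = mean inhibition at least 50% but not in every replicate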
RAD54 inh: inhibitors of human RAD54 branch migration; inhibition, % at 10.4 µM; 0.14% of 360,000 active; Q92698; RAD54 Holliday junction branch migration, FAM/BHQ fluorescence;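 active = mean normalized replicate activity at least 40 and at least half of replicates scoring 40 or more; inconclusive = only one of the two criteria met; inactive = mean below 40 and under half of replicates reaching 40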;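 note: inhibitors cause a drop in the FAM fluorescence signal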
Target sequence (Q92698 whole entry, looked up): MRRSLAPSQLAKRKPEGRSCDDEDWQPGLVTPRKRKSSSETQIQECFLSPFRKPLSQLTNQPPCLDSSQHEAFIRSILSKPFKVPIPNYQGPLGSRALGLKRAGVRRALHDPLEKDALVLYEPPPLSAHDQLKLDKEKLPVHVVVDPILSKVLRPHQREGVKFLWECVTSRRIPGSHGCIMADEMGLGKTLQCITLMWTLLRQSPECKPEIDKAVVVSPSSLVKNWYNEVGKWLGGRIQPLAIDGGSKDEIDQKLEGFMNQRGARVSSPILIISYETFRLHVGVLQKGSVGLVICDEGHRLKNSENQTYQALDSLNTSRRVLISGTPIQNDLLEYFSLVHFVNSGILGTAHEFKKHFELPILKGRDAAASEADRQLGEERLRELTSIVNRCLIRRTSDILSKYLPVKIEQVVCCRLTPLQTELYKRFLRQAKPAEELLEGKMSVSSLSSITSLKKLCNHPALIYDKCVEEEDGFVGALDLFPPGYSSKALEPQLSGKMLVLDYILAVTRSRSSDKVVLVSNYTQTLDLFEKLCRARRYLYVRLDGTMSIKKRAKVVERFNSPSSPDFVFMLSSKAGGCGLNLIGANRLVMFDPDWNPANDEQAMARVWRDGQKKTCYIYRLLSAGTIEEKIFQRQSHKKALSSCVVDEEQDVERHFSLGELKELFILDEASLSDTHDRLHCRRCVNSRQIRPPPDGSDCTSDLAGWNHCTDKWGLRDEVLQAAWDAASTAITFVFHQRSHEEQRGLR
dFosB act-2: enhances mouse delta FosB homodimer binding to DNA; purified delta FosB, TAMRA-CDK5 oligo fluorescence polarization; normalised: neutral wells 0, positive control 100; 2,400 tested, under 10 active; shares compounds with dFosB act-1; AID 588690; activation, % at 24.9 µM;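 active = highest replicate activation at or above 34% and every replicate reaching that threshold; inconclusive = meets only one of the two criteria; inactive = meets neither criterion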;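 note: higher polarization means more probe DNA bound by delta FosB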
A number is an active result; – = inactive; ? = inconclusive; · = no result given; ! = a repeat was not active.

SMILES | CFTR F508del cor | Glyco luc inh | dFosB act-1 | PvdQ acylase | RAD52 anneal inh | RAD54 inh | dFosB act-2
O=C(N[C@H]1CC[C@H](CCn2cc(-c3ccccn3)nn2)O[C@@H]1CO)c1ccccc1 | – | · | · | · | – | – | ·
CC(=O)C1=C(O)C(=O)N(c2ccc(Br)cc2)C1c1ccc(Cl)cc1 (stereo unspecified) | – | – | – | – | – | – | ·
c1ccc2nc3c(ccc4ccccc43)cc2c1 | – | – | – | – | – | – | ·
CCOC(=O)[C@]12CCCC=C1N(Cc1ccccc1)C(=O)[C@H](CC(=O)NCc1cccc(C(F)(F)F)c1)C2 | – | · | · | · | – | · | ·
COc1ccc(S(=O)(=O)N(C)C[C@@H]2OCCCC[C@@H](C)Oc3ccc(NS(=O)(=O)c4ccc(F)cc4)cc3C(=O)N([C@@H](C)CO)C[C@H]2C)cc1 | – | · | · | · | – | – | ·
COc1ccc(Cl)cc1NC(=O)NCc1ccc2c(c1)OCO2 | – | – | 62 | – | – | – | –
O=[N+]([O-])c1ccc(Cl)cc1CN1CCCCCC1 | – | – | – | – | – | – | ·
O=C(NCc1ccc2c(c1)OCO2)Nc1cccc(Cl)c1 | – | – | – | – | – | – | ·
C[C@H](CO)N1C[C@H](C)[C@@H](CN(C)C)Oc2cc(-c3ccccc3)ccc2S1(=O)=O | – | · | · | · | – | – | ·
CCN(CC)S(=O)(=O)c1cccc(C(=O)Nc2nc3cc4c(cc3s2)OCCO4)c1 | · | – | 23 | – | – | – | –
COc1ccc(S(=O)(=O)N2CCC(C(=O)N[C@@H](C)C(=O)NC3CCCC3)CC2)cc1 | – | – | 20 | – | – | – | –
C[C@H](CO)N1C[C@H](C)[C@H](CN(C)C(=O)C2CCCCC2)Oc2cc(-c3ccccc3)ccc2S1(=O)=O | – | · | · | · | – | – | ·
O=C(Cc1ccccc1)N1CC(=O)N2[C@H](CO)[C@@H](c3ccc(-c4cccc(F)c4)cc3)[C@@H]2C1 | – | · | · | · | – | · | ·
O=C(Oc1coc(CSc2nnc(NC(=O)C3CC3)s2)cc1=O)c1ccccc1 | · | – | 23 | – | · | · | –
COc1cc(OC)c(/C=N/NC(=O)c2ccc(NC(C)=O)cc2)cc1Br | – | – | 28 | – | – | · | –
COc1ccc(CN2CC3(C2)CN(Cc2ccc4c(c2)OCO4)[C@@H](CO)c2[nH]c4cc(OC)ccc4c23)cc1 | – | · | · | · | · | · | ·
O=C(C[C@H]1CC[C@@H]2[C@H](COC[C@@H](O)CN2CC2CCOCC2)O1)N1CCOCC1 | – | · | · | · | – | – | ·
Cc1ccc(NC(=O)c2sc3ncn(CC(=O)N4CCN(c5ccccn5)CC4)c(=O)c3c2C)cc1Cl | – | – | 35 | – | – | – | –
O=C(CCCCn1c(=O)c2ccccc2n(Cc2ccccc2)c1=O)NC1CCN(Cc2ccccc2)CC1 | – | – | – | – | – | – | ·
COc1ccc(-c2cc(C(=O)Nc3cc(C)nn3-c3ccccc3)no2)cc1 | · | – | 23 | – | · | – | –
O=C(Nc1ccc(-c2nnn(CC(=O)N3CCN(C(=O)c4ccco4)CC3)n2)cc1)c1ccc(F)cc1 | – | – | 35 | – | – | – | –
CCNC(=O)C[C@@H]1CC[C@H]2[C@@H](COc3ccc(NC(=O)Nc4ccccc4C)cc3C(=O)N2C)O1 | – | · | · | · | – | – | ·
O=C(Nc1nnc(C2CC2)s1)c1cccc(S(=O)(=O)N2CCc3ccccc32)c1 | · | – | 51 | – | · | – | –
O=C(OCC(=O)N1CCc2ccccc21)c1n[nH]c(=O)c2ccccc12 | – | – | 38 | – | – | – | –
O=c1c(-c2c(O)cc(O)c3c2O[C@H](c2ccc(O)cc2)CC3)c(-c2ccc(O)cc2)oc2cc(O)cc(O)c12 | · | – | 30.8 | – | · | – | –
SMILES | CFTR F508del cor | Glyco luc inh | dFosB act-1 | PvdQ acylase | RAD52 anneal inh | RAD54 inh | dFosB act-2
CN1C(=O)c2cc(NC(=O)c3ccc(F)c(F)c3)ccc2OC[C@H]2O[C@H](CC(=O)N3CCOCC3)CC[C@H]21 | – | · | · | · | – | – | ·
COCC(=O)Nc1ccc2c(c1)OC[C@H](C)N(C(=O)c1ccccc1)C[C@@H](C)[C@@H](OC)CN(C)C2=O | – | · | · | · | – | – | ·
O=C(C1CCC1)N1CC2(C1)[C@H](c1ccccc1)[C@H](CO)N2Cc1ccc(Cl)cc1 | – | · | · | · | – | · | ·
O=C(Cn1c2ccc(F)cc2c2nc3n(c(=O)c21)CCS3)Nc1ccccc1C(F)(F)F | – | – | 50 | – | – | · | –
O=C(Nc1nc2ccccc2s1)c1cccc(S(=O)(=O)N2CCc3ccccc32)c1 | – | – | 34 | – | – | – | –
Cc1noc(C)c1NC(=O)N[C@H]1CC[C@H](CCNC(=O)C2CCCCC2)O[C@@H]1CO | – | · | · | · | – | – | ·
COc1ccc(S(=O)(=O)N(C)C[C@@H]2Oc3c(NC(=O)Nc4cccc5ccccc45)cccc3C(=O)N([C@@H](C)CO)C[C@@H]2C)cc1 | – | · | · | · | – | – | ·
CCOC(=O)c1cnc2c(C)cc(Cl)cc2c1NCCCN1CCOCC1 | – | – | – | – | – | 57.0 | ·
S=C(c1cn(CCOc2cccc3ccccc23)c2ccccc12)N1CCCC1 | · | – | 27 | – | · | – | –
COc1ccc(Cl)cc1NC(=O)Cn1nnc(C(=O)NCCc2ccc(OC)c(OC)c2)c1N | – | – | 38 | – | – | – | –
CN(CC(=O)Nc1ccc(Cl)c(C(F)(F)F)c1)C(=O)c1cc(-c2ccncc2)nc2ccccc12 | – | – | 66 | – | – | – | –
COC(=O)c1ccc2c(=O)n(Cc3ccc(C(=O)NCCCN4CCOCC4)cc3)c(=S)[nH]c2c1 | – | – | 29 | – | – | – | –
COc1ccc(C2c3ccc4ccccc4c3Oc3ncn(Cc4ccco4)c(=N)c32)cc1OC (stereo unspecified) | · | – | 52.7 | – | · | – | –
COc1ccc(-c2ccccc2[C@@H]2[C@@H](C#N)N(C(=O)C3CC3)[C@H]2CO)cc1 | – | · | · | · | – | · | ·
Cc1ccccc1S(=O)(=O)N1C[C@@H]2N[C@H](C1)C2c1ccc(-c2ccc(C#N)cc2)cc1 (stereo partly specified) | – | · | · | · | 72.0! | · | ·
COc1cc(OC)c(/C=N/NC(=O)c2ccncc2)cc1Br | – | – | – | – | – | · | ·
CO[C@@H]1CN(C)C(=O)c2cc(NC(C)=O)ccc2OC[C@@H](C)N(Cc2nccs2)C[C@@H]1C | – | · | · | · | – | – | ·
Cc1ccc(-c2nnc3n2N=C(c2ccc(Br)cc2)CS3)cc1 | – | – | – | – | – | – | ·
C[C@H]1CN([C@@H](C)CO)S(=O)(=O)c2ccc(-c3ccc(C#N)cc3)cc2O[C@H]1CN(C)C | – | · | · | · | – | – | ·
COc1ccc(-c2nnc(SCC(=O)Nc3cccc(Cl)c3)o2)cc1 | · | – | 38 | – | · | – | –
CNC(=O)C[C@H]1CC[C@@H]2[C@H](COc3ccc(NC(=O)C4CC4)cc3C(=O)N2C)O1 | – | · | · | · | · | – | ·
COc1cc(/C=C/C(=O)OCC(=O)NCCN2C(=O)CSC2=O)ccc1OC(F)F | – | – | – | – | – | · | ·
Cc1cc(C)n(-c2nc(NCCCN(C)C)c3c4c(sc3n2)COC(C)(C)C4)n1 | – | – | · | · | – | – | ·
COCC(=O)Nc1ccc2c(c1)C(=O)N(C)[C@@H]1CC[C@@H](CC(=O)N3CCc4ccccc4C3)O[C@@H]1CO2 | – | · | · | · | – | – | ·
COc1ccc(CCNC(=O)c2nnn(CC(=O)Nc3ccc(C)cc3C)c2N)cc1OC | – | – | 53 | – | – | – | –
